A selection: hits, their analogues and other compounds. The true share with any hit is near 3%.
Measles CPE – protection of cells from measles virus | hit rate 1.5% among 140,000 | protection (pct of control), % at 4 µM | Measles virus-infected cells, CPE protection, absorbance | AID 841; in the data active = protection mostly above about 24%, no sharp cut-off; inactive = mostly below about 26%
ROMK mod – modulates human ROMK potassium channel activity | Tet-inducible ROMK, thallium flux fluorescence; actives lie on both sides | B-score at 10 µM | hit rate 2% among 130,000 | AID 1918;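 active = signal ratio slope over the read window, or its plate-corrected B-score, at least 3 SD from the plate mean, either direction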;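 also: B-score of the F/F0 ratio slope over 7 to 12 s after thallium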
Target sequence (P48048 whole entry, looked up): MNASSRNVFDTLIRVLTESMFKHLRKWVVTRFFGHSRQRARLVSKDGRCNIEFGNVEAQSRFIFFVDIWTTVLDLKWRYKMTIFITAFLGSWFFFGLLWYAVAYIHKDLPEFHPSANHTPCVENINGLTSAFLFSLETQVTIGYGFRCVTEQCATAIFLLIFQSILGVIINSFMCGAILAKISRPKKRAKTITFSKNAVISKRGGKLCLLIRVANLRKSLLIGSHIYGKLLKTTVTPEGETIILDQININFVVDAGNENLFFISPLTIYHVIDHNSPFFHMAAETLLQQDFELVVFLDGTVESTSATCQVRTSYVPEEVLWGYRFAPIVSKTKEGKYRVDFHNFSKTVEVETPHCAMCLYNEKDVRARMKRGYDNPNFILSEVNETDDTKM
INS promoter inh – TRM-6 insulin promoter activity inhibition; TRM-6 cells (human fetal islet line), insulin promoter-eGFP reporter, imaging; reporter expression induced with tamoxifen; hit rate 0.9% among 130,000; inhibition, % at 2 µM; AID 1273;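 active = inhibition above the mean plus 3 SD, with well images judged a real hit on visual review, cut at about 60% in these data, passing the limit was not always enough; inconclusive = inhibition over the cutoff but images rejected on review; inactive = inhibition not above the cutoff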
SDO1 yeast rescue – sdo1-depleted yeast growth rescue. S. cerevisiae sdo1-depleted JHY4D growth rescue, OD600 30 h; active compounds read high; pdr5 snq2 efflux-pump mutant strain. z-score at 10 µM. hit rate 0.21% among 140,000. AID 817;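 active = z-score above 3 at both the 24 hr and the 30 hr optical density reads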
ROMK hit retest – retested hit modulating human ROMK potassium channel; shares compounds with ROMK mod; ROMK thallium flux, fluorescence ratio; active compounds read low; normalized thallium flux (F/F0 slope) at 10 µM; hit rate 54% among 3,000; AID 1917;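 active = Flux at 10 µM at least 3 SD below or above vehicle control mean in one or both replicates; inconclusive = no clear call, values can overlap the other calls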
Hits are given with their value; i = inactive; ? = inconclusive; nt = no result shown.

SMILES	Measles CPE	ROMK mod	INS promoter inh	SDO1 yeast rescue	ROMK hit retest
O=C(NCCN1CCCCC1)c1ccc(Cl)nc1Cl	nt	i	nt	nt	nt
OC1(c2ccc(F)cc2)CC2CCC(C1)N2Cc1nnnn1C1CCCCC1 (stereo unspecified)	i	-4.8	i	i	0.057
CCCCCc1nc2c(c(=O)c3ccccc3n2C)c(=O)n1C1CCCCCC1	i	nt	nt	i	0.053
O=C(Cn1ncc2c3ccccc3n(Cc3ccccc3F)c2c1=O)N1CCC2(CC1)OCCO2	i	nt	i	i	nt
CC(C)Sc1nnc([C@@H](N)Cc2ccccc2)o1	i	nt	i	i	i
CCCCCSc1cc(O)c(C(CNC)C(C)C)cc1OC (stereo unspecified)	i	-3.2	i	i	0.057
O=c1c(C=NCc2cccs2)c(O)n(C2CCCCC2)c(=O)n1C1CCCCC1	i	i	i	i	nt
CC(C)CN1CCN(Cc2c(F)cccc2Cl)CC1CCO (stereo unspecified)	nt	i	nt	nt	nt
c1ccc(-c2cc(-c3ccccc3)[n+](-c3ccccc3)c(-c3ccccc3)c2)cc1	nt	-3.6	nt	nt	0.044
O=c1c(C=NCCN2CCNCC2)c(O)n(C2CCCCC2)c(=O)n1C1CCCCC1	i	-3.7	i	i	i
Cc1ccc(CN2C(=O)NC(=O)C3(Cc4c(nc5ccccn5c4=O)N4CCCCCC43)C2=O)cc1 (stereo unspecified)	i	-2.9	nt	i	0.064
CCOP(=S)(OCC)N1CCOCCOCCN(P(=S)(OCC)OCC)CCOCCOCC1	nt	-2	i	nt	i
N#CSCC(=O)N1c2ccccc2CCc2ccccc21	i	-3.9	nt	i	0.046
CN(CCCCC(=O)/C=N/O)Cc1ccccc1 (tested in a mixture with another compound)	i	3.3	i	i	i
CN(C)c1ccc(-[n+]2c(-c3ccccc3)cc(-c3ccccc3)cc2-c2ccccc2)cc1	nt	-2.2	nt	nt	0.036
N#CC1(c2ccccc2)CCN(C2CC(=O)N(c3ccc4c(c3)OCO4)C2=O)CC1 (stereo unspecified)	nt	i	nt	nt	nt
CN(C/N=C(\N)N[N+](=O)[O-])S(=O)(=O)c1ccccc1	nt	i	i	nt	nt
O=[N+]([O-])c1ccc(N2CCCNCC2)c2ncccc12	nt	nt	nt	nt	0.039
CCCCCSc1cc(OC)c(CCN(C)C)cc1OC	i	i	nt	i	nt
CCCCS(=O)(=O)N1CCN(C(=N)N[N+](=O)[O-])CC1	nt	i	i	nt	nt
Cc1cccc(N2C(=O)NC(=O)/C(=C/c3cc4c(cc3[N+](=O)[O-])OCO4)C2=O)c1	nt	-2.8	i	nt	0.056
O=C(c1ccc2c3c(cccc13)CC2)C1CCCN(CC2CC2)C1 (stereo unspecified)	nt	-3.3	i	nt	0.06
COc1cc(OC)c(C=O)c(OC(=O)N(C)C)c1	nt	i	i	nt	nt
CCC(C)N1C(=O)/C(=C/c2ccc3c(c2)CCN3CCCCl)C(=O)NC1=S (stereo unspecified)	i	i	i	i	nt
O=c1[nH]c(=O)n(C2CCCCCC2)c(O)c1C=NCCCN1CCOCC1	i	nt	i	i	nt
SMILES	Measles CPE	ROMK mod	INS promoter inh	SDO1 yeast rescue	ROMK hit retest
COc1cc2c(cc1OC)-c1c(OC)c(OC)c(OC)c3ccnc(c13)C2=O	i	-4.8	i	i	0.048
OCCN1C2CCC1CC(O)(c1ccc(F)cc1)C2 (stereo unspecified)	i	i	i	i	nt
Fc1ccc(Cn2nnnc2C(c2ccc(F)cc2)N2CC=C(c3ccc(F)cc3)CC2)cc1 (stereo unspecified)	i	i	i	i	nt
COC(=O)C1=Nc2ccccc2/C1=C\c1c(O)n(-c2cc(OC)ccc2OC)c(=O)[nH]c1=O	i	i	i	i	nt
CSc1nnc([C@@H](N)Cc2ccccc2)o1	i	nt	?	i	nt
C[C@H]1CCCC(=O)CCCCCc2cc(O)cc(O)c2C(=O)O1	i	nt	i	i	0.063
CN(C)C(=O)Nc1cccc(OC(=O)N(C)C)c1	i	nt	i	i	i
CC12CN3CC(c4ccccc4)(CN(C1)C31CCCCC1)C2=O	i	i	i	i	nt
C/C(=C/C=C/[C@@H](C)C(=O)O)[C@H]1CN[C@H](C(=O)O)[C@H]1CC(=O)O	i	i	i	i	nt
CN1C2CCC1/C(=C/c1ccccn1)C(=O)/C2=C\c1ccccn1	i	-3.8	i	i	0.043
COc1cc(N2CCOCC2)ccc1/C=C1\C(=O)NC(=O)N(C2CCCCC2)C1=O	i	-2.5	i	i	i
Cc1occc1C(=O)N1CCC2(CC1)OCCO2	i	nt	i	i	nt
O=c1[nH]c(=O)n(CC2CCCO2)c(O)c1/C=C1\C=Nc2ccccc21 (stereo unspecified)	i	i	i	i	0.058
CC(=O)c1ccc2c(c1)OCO2	i	3	i	i	i
OC(c1ccncc1)(c1ccc(F)cc1)c1ccc(F)cc1	i	i	nt	i	nt
CCCCCc1nc2ccccc2c(=O)n1-c1ccccc1[N+](=O)[O-]	i	i	i	i	nt
O=C1NC(=S)NC(=O)C12C(c1ccc(F)cc1)NC(=S)NC2c1ccc(F)cc1 (stereo unspecified)	i	i	i	i	nt
Cc1ccc2c(c1)C1CN(C)CCC1N2C(=O)/C(C#N)=C/c1ccc2c(c1)OCO2 (stereo unspecified)	nt	-3.1	i	nt	0.053
O=C(CN1CCCCC1)c1ccc2c(c1)OCO2	nt	i	nt	nt	nt
O=C(c1ccc(Cl)cc1)C1CCCN(Cc2ccc3ncccc3c2)C1 (stereo unspecified)	nt	i	nt	nt	nt
Cc1ccccc1-n1c(O)c(/C=C2/C(c3ccccc3)=Nc3ccccc32)c(=O)[nH]c1=O	i	-6	nt	i	0.061
O=C1NC(=O)C(=Cc2cc3c(cc2[N+](=O)[O-])OCO3)C(=O)N1	nt	i	i	nt	nt
CCNC(=O)C1OC(n2cnc3c(N)ncnc32)C(O)C1O (stereo unspecified)	nt	4.3	i	nt	?
O=c1[nH]c(=S)n(-c2ccc(Br)cc2)c(O)c1C=Nc1ccc(N2CCOCC2)cc1	i	i	i	i	0.064
O=P(O)(Oc1ccccc1)OC(c1ccccc1)C(F)(F)C(F)(F)F (stereo unspecified)	nt	i	nt	nt	nt
SMILES	Measles CPE	ROMK mod	INS promoter inh	SDO1 yeast rescue	ROMK hit retest
CN(C)C(=O)Oc1cccc2c(OC(=O)N(C)C)cccc12	i	i	i	i	nt
O=Cc1c(C(=O)O)n(Cc2ccc(Cl)cc2)c2ccccc12	i	nt	i	i	0.053
Cc1ccc2c(c1)C1CN(C)CCC1N2C(=O)/C=C/c1ccc2c(c1)OCO2 (stereo unspecified)	nt	i	nt	nt	nt
Cc1cccc(-n2c(O)c(/C=C3/C(c4ccccc4)=Nc4ccccc43)c(=O)[nH]c2=O)c1	nt	nt	nt	nt	0.044
CC1(C)C2([N+](=O)[O-])CN3CN(C2)CC1([N+](=O)[O-])C3	nt	i	nt	nt	nt
C[n+]1c(-c2ccccc2)cc(-c2ccc(Cl)cc2)cc1-c1ccccc1	nt	i	nt	nt	nt
O=C(COc1ccccc1)N1CCN(C2CCCC2)CC1	i	nt	i	i	nt
Cc1noc(C)c1C(=O)N1CCC2(CC1)OCCO2	i	3.1	i	i	i
O=C(COc1ccc2ccccc2c1)N1CCN(C2CCN(Cc3ccccc3)CC2)CC1	i	-3	i	i	0.061
